Our source for the Potency values is PubChem BioAssay (NCATS).

Structures are written as SMILES. Records with an inconclusive call do not appear. Entries that show only a call come without a potency. Activity calls are given as the source filed them. Calls follow the shape of the dose curve; as a rule, active = well fitted inhibition curve with a large enough effect; inconclusive = small, poorly fitted or top-dose-only effect; inactive = flat fitted curve, though single readings scatter.

For the assay, the system named is Zika virus NS2B-NS3 protease. Briefly: Primary screen GU AMC qHTS for Zika virus inhibitors (AID 1347154). Also: nearly all actives have a fitted effect of over 70% in size. The conditions noted are these: Zika NS2B-NS3 unlinked protease, AMC fluorogenic substrate; series mostly up to 54.1 µM. An outline of the steps:
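Unlinked Zika NS2B hydrophilic domain/NS3 protease domain noncovalent complex (25 nM final) in 10 mM Tris-HCl pH 8.0, 0.01% Tween 20, with AMC peptide substrate. Fluorescence (ex 340, em 450 nm) change over 15 min, room temperature; percent inhibition fitted to 4-parameter Hill equation.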
For the compound `COC(=O)C1=C(C)NC(C)=C(C(=O)OCCCN2CCC(c3ccccc3)(c3ccccc3)CC2)C1c1cccc([N+](=O)[O-])c1` (stereo not drawn), the Potency entry was “inactive”.

For the compound `CC(C)c1nc(CN(C)C(=O)N[C@H](C(=O)N[C@@H](Cc2ccccc2)C[C@H](O)[C@H](Cc2ccccc2)NC(=O)OCc2cncs2)C(C)C)cs1`, the Potency entry is “inactive”.

On to `O=C(O)c1cc(=O)c2c(OCC(O)COc3cccc4oc(C(=O)O)cc(=O)c34)cccc2o1`, for which the Potency result was “inactive”.

On to `Cc1cc2c(s1)Nc1ccccc1N=C2N1CCN(C)CC1`, for which the Potency result was “inactive”.

With `Cc1cc2cc3c(C)cc(=O)oc3c(C)c2o1`, the Potency entry was “inactive”.

Consider `Cc1nccn1CC1CCc2c(c3ccccc3n2C)C1=O` (stereo not drawn), for which the Potency entry is “inactive”.

With `COc1cc(Nc2c(C#N)cnc3cc(OCCCN4CCN(C)CC4)c(OC)cc23)c(Cl)cc1Cl`, the Potency entry is “inactive”.

For `O=P(O)(O)C(O)(Cn1ccnc1)P(=O)(O)O`, the Potency result is “inactive”.

In the case of `CN(C)CCCC1(c2ccc(F)cc2)OCc2cc(C#N)ccc21` (stereo not drawn), the Potency result is “inactive”.

`O=C(NCCO[N+](=O)[O-])c1cccnc1`: the Potency entry was “inactive”.

As for `CC(C)(S)[C@@H](N)C(=O)O`, the Potency result is “inactive”.

In the case of `Cc1cccc(C#Cc2ccccc2)n1`, the Potency result was “inactive”.

With `O=C(OC1C[C@H]2CC[C@@H](C1)[N+]21CCCC1)C(O)(c1ccccc1)c1ccccc1` (stereo partly drawn), the Potency entry was “inactive”.

As for `O=C(O)c1cccc(-c2noc(-c3ccccc3F)n2)c1`, the Potency entry is “inactive”.

Turning to `COC(=O)C1=C(C)NC(C)=C(C(=O)OC(C)C)C1c1cccc2nonc12` (stereo not drawn), the Potency entry is “inactive”.

On to `CN(C)CCc1c[nH]c2ccc(Cn3cncn3)cc12`, for which the Potency entry is “inactive”.

Turning to `O=C(NC(Cc1cc(=O)[nH]c2ccccc12)C(=O)O)c1ccc(Cl)cc1` (stereo not drawn), the Potency entry is “inactive”.

In the case of `O=C(O)CCNC(=O)c1ccc(N=Nc2ccc(O)c(C(=O)O)c2)cc1`, the Potency result is “inactive”.

On to `CC(C)[C@H](N)C(=O)OCCOCn1cnc2c(=O)[nH]c(N)nc21`, for which the Potency result is “inactive”.

As for `NS(=O)(=O)c1cc(C(=O)O)c(NCc2ccco2)cc1Cl`, the Potency result was “inactive”.

In the case of `CCC(C)(Oc1ccc(C2(c3ccc(OC(C)(CC)C(=O)O)cc3)CCCCC2)cc1)C(=O)O` (stereo not drawn), the Potency entry is “inactive”.

Turning to `COc1ccc2cc([C@H](C)C(=O)O)ccc2c1`, the Potency entry was “inactive”.

For the compound `CC1=C(C)C(=O)C(C(CCCCCC(=O)O)c2ccccc2)=C(C)C1=O` (stereo not drawn), the Potency result is “inactive”.

In the case of `O=C1c2ccccc2-c2n[nH]c3cccc1c23`, the Potency entry is “inactive”.

`CCCCC(CC)COC(=O)C(C#N)=C(c1ccccc1)c1ccccc1` (stereo not drawn): the Potency entry was “inactive”.

For `CN1C(C(=O)Nc2ccccn2)=C(O)c2sccc2S1(=O)=O`, the Potency entry was “inactive”.

In the case of `N=C(N)c1ccc2cc(OC(=O)c3ccc(N=C(N)N)cc3)ccc2c1`, the Potency entry was “inactive”.

With `CCCCCCCCCCCCCCCCCCCCCCO`, the Potency entry was “inactive”.

Take `Cc1cc(=O)c2c(O)c3c(O)cc(=O)c4c3c3c(cc(O)c1c23)C(C)(C)C=4O`: the Potency result was “inactive”.

Turning to `Nc1cccc2c1CN(C1CCC(=O)NC1=O)C2=O` (stereo not drawn), the Potency entry is “inactive”.

Take `OC(CN1CCN(c2cccc(Cl)c2)CC1)C(c1ccccc1)c1ccccc1` (stereo not drawn): the Potency entry was “inactive”.

As to `CC(C)[N+]1(C)[C@@H]2CC[C@H]1CC(OC(=O)C(CO)c1ccccc1)C2` (stereo partly drawn), the Potency entry was “inactive”.

As for `COc1cc2c(N3CCN(C(=O)Nc4ccc(OC(C)C)cc4)CC3)ncnc2cc1OCCCN1CCCCC1`, the Potency result is “inactive”.

As to `COCCCOc1ccnc(CS(=O)c2nc3ccccc3[nH]2)c1C` (stereo not drawn), the Potency entry is “inactive”.

Take `COc1cc(OC)c(C(=O)CCCN2CCCC2)c(OC)c1`: the Potency entry was “inactive”.

In the case of `NC(=O)Cc1cccc(C(=O)c2ccccc2)c1N`, the Potency entry is “inactive”.

As for `O=c1oc2cc(O)ccc2s1`, the Potency entry was “inactive”.

On to `COc1ccc(C2(C#N)CCC(C(=O)O)CC2)cc1OC1CCCC1` (stereo not drawn), for which the Potency entry was “inactive”.
